The text below walks through data of PubChem BioAssay (Tox21).

Test [1] is described as follows: Human pregnane X receptor (PXR) small molecule agonists, qHTS cell viability counter screen (AID 1346977). Also: nearly all actives have a fitted effect of over 50% in size. Also: potency is read from the fitted curve at half-maximal effect. Summed up: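 PXR-Luc HepG2, 2,000 cells/well, 5% charcoal-stripped FBS; 5hr settle; cpd 24hr, 37C/5% CO2; CellTiter-Fluor at 23hr, read 1hr later (fluorescence).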
(In qHTS, concentration-response curves come from the screen itself.)

Test [2] can be described thus: Caspase-3/7 induction in HepG2 cells by small molecules, qHTS assay (AID 1346978). Also: nearly all actives have a fitted effect of over 15% in size. A digest of the protocol: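 Wild-type HepG2 cells, 2,000/well, settled 5 hr at 37 C and 5% CO2, then compound-treated for 17 hr; caspase-3/7 activity read by luminescent Caspase-Glo 3/7 after 30 min at room temperature.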
Test [3] can be described thus: Caspase-3/7 induction in CHO-K1 cells by small molecules, qHTS cell viability counter screen (AID 1346979). Also: nearly all actives have a fitted effect of over 35% in size. Also: potency is read from the fitted curve at half-maximal effect. A digest of the protocol:
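Cells (CHO-K1, wild type) are plated at 1,500 per well and incubated 5hr. Test compounds in DMSO are then pinned in, followed by 16hr at 37C and 5% CO2. Viability is read by CellTiter-Fluor fluorescence after 1hr.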

Test [4] in a line: Caspase-3/7 induction in CHO-K1 cells by small molecules, qHTS assay (AID 1346980). Also: nearly all actives have a fitted effect of over 15% in size. A digest of the protocol: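 Wild-type CHO-K1 cells exposed to compounds for 17hr at 37 C, 5% CO2. Caspase-3/7 activity then measured by Caspase-Glo 3/7 luminescence after 30min at room temperature.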
Test [5] in a line: Caspase-3/7 induction in HepG2 cells by small molecules, qHTS cell viability counter screen (AID 1346981). Also: nearly all actives have a fitted effect of over 30% in size. Also: potency is read from the fitted curve at half-maximal effect. A digest of the protocol:
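Wild-type HepG2 cells, 2,000/well, settled 5 hr at 37 C, 5% CO2 before compound addition. Viability read by CellTiter-Fluor fluorescence, reagent added after 16 hr compound exposure, then 1 hr at 37C, in the same wells as the caspase read.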

In test [6] the target is Nuclear receptor subfamily 1 group I member 2 (Homo sapiens) (UniProt O75469). The experiment in a line: Human pregnane X receptor (PXR) small molecule agonists, qHTS assay (AID 1346982). Also: nearly all actives have a fitted effect of over 35% in size. Also: potency is read from the fitted curve at half-maximal effect. Summed up:
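PXR-Luc HepG2 reporter cells (CYP3A4-driven luciferase) in 5% charcoal-stripped FBS medium, plated 5 h before compound addition, then treated 24 h at 37C. Luciferase read by ONE-Glo luminescence after 30 min at room temperature.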

Test [7] concerns the target Acetylcholinesterase (Homo sapiens) (UniProt P22303). The experiment in a line: Acetylcholinesterase (AChE) small molecule antagonists: colormetric cell-based qHTS assay (AID 1347395; calls by dose curve; also: nearly all actives have a fitted effect of over 30% in size; also: potency is read from the fitted curve at half-maximal effect). A digest of the protocol: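 Colorimetric read-out: DTNB detects thiocholine released when cellular AChE in SH-SY5Y cells hydrolyses acetylthiocholine. Cells attached overnight, received compound for 30 min at 37 C, then substrate mix for 90 min at 37 C.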

Test [8] has the same target. The experiment in a line: Acetylcholinesterase (AChE) small molecule antagonists: enzyme-based qHTS assay (AID 1347397; calls by dose curve; also: nearly all actives have a fitted effect of over 55% in size). To be noted: Potency: AChE enzyme activity inhibition. Summed up: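 Enzyme inhibition was scored from DTNB-detected thiocholine formed by recombinant human AChE acting on acetylthiocholine. The 30 min compound preincubation and 10 min substrate reaction were both run at room temperature, with DMSO as vehicle control.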

Test [9] has the same target. The experiment in a line: Acetylcholinesterase (AChE) small molecule antagonists: fluorescence cell-based qHTS assay (AID 1347398; calls by dose curve; also: nearly all actives have a fitted effect of over 50% in size). To be noted: Potency: AChE activity. A digest of the protocol: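 Endogenous acetylcholinesterase of SH-SY5Y neuroblastoma cells is measured in situ. After overnight attachment and 30 min compound exposure, cells receive acetylthiocholine and Thiolite Green; fluorescence is read after 40 min at room temperature.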

The target is the same in test [10]. The experiment in a line: Acetylcholinesterase (AChE) small molecule antagonists: enzyme-based qHTS assay with human liver microsomes (AID 1347399; calls by dose curve; also: nearly all actives have a fitted effect of over 60% in size). As to conditions: Potency: qHTS inhibition. Summed up: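 Recombinant human AChE (50 mU/mL in the enzyme mix) and human liver microsomes (0.25 mg/mL final) were preincubated with compound and NADPH (0.25 mg/mL final) for 30 min at 37 C. Acetylthiocholine/DTNB was then added; thiocholine was read colorimetrically after 10 min at room temperature.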

The target of test [11] is Cytochrome P450 2C19 (Homo sapiens) (UniProt P33261). The experiment in a line: Cytochrome P450 Family 2 Subfamily C Member 19 (CYP2C19) small molecule antagonists: luciferase reporter qHTS assay (AID 1671197). Also: nearly all actives have a fitted effect of over 65% in size. Also: potency is read from the fitted curve at half-maximal effect. A digest of the protocol:
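Compounds were tested on CYP2C19 activity via proluciferin conversion to luciferin. The 37C, 1 h reaction followed NADPH addition; detection reagent stopped it.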
In general terms: A reporter such as luciferase makes a cellular process visible.

For test [12], the target named is Cytochrome P450 2C9 (Homo sapiens) (UniProt P11712). The experiment in a line: Cytochrome P450 Family 2 Subfamily C Member 9 (CYP2C9) small molecule antagonists: luciferase reporter qHTS assay (AID 1671198). Also: nearly all actives have a fitted effect of over 50% in size. Also: potency is read from the fitted curve at half-maximal effect. Summed up: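 P450-Glo proluciferin substrate with CYP2C9 enzyme; 10 min RT preincubation, then NADPH regeneration 1 h at 37C; luciferin detection reagent 20 min RT, luminescence in relative luminescence units.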

In test [13] the target is Voltage-gated inwardly rectifying potassium channel KCNH2 (Homo sapiens) (UniProt Q12809). The experiment in a line: Human Ether-a-go-go-Related Gene (hERG) channel small molecule antagonists: fluorescence cell-based qHTS assay (AID 1671200). Also: nearly all actives have a fitted effect of over 50% in size. Also: potency is read from the fitted curve at half-maximal effect. Summed up: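 Channel function was assessed by thallium flux. Cells seeded the previous day and kept at 37 C took up FluxOR II dye over 1 h in the dark at room temperature, then sat another 10 min before stimulation.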
(The hERG channel carries a current that helps repolarise heart muscle cells.)

For test [14], the target named is Cytochrome P450 3A4 (Homo sapiens) (UniProt P08684). The experiment in a line: Cytochrome P450 Family 3 Subfamily A Member 4 (CYP3A4) small molecule antagonists: luciferase reporter qHTS assay (AID 1671201). Also: nearly all actives have a fitted effect of over 50% in size. Also: potency is read from the fitted curve at half-maximal effect. Summed up:
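Compounds in DMSO were pin-transferred onto CYP3A4 enzyme-substrate mix and held 10 min at room temperature. NADPH regenerating solution started the reaction for 1 h; luciferin detection reagent stopped it, and luminescence was read after 20 min.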

Test [15] has as its target Cytochrome P450 2D6 (Homo sapiens) (UniProt P10635). The experiment in a line: Cytochrome P450 Family 2 Subfamily D Member 6 (CYP2D6) small molecule antagonists: luciferase reporter qHTS assay (AID 1671196). Also: nearly all actives have a fitted effect of over 50% in size. Also: potency is read from the fitted curve at half-maximal effect. Summed up:
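Cell-free P450-Glo system: CYP2D6 with proluciferin substrate was pre-incubated with compound for 10 min, then reacted with NADPH regeneration for 1 h at room temperature. Luciferin product was detected after 20 min, and data were reported as relative luminescence units.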

In test [16] the target is Cytochrome P450 1A2 (Homo sapiens) (UniProt P05177). The experiment in a line: Cytochrome P450 Family 1 Subfamily A Member 2 (CYP1A2) small molecule antagonists: luciferase reporter qHTS assay (AID 1671199). Also: nearly all actives have a fitted effect of over 50% in size. Also: potency is read from the fitted curve at half-maximal effect. A digest of the protocol:
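P450-Glo CYP1A2 enzyme–proluciferin substrate mix with compound 10 min at room temperature, then NADPH regeneration 1 h at room temperature. Luciferin detection reagent added, luminescence read after 20 min; furafylline positive control.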

Several values for one entry are separate records, joined by “and”; a condition that tells them apart may be missing. Identical values can stand only once. Records with an inconclusive call do not appear. Some structures have more than one record in an assay (separate samples or runs), and their calls can disagree. Activity calls are given as the source filed them. Unless noted, calls follow the shape of the dose curve; as a rule, active = well fitted curve in the direction sought with a large enough effect in the repeat runs; inconclusive = weak or mixed curves; inactive = no such curve, though single readings can be large; an effect the other way counts as inactive or inconclusive.

Nuclear receptor subfamily 1 group I member 2 (Homo sapiens), sequence (O75469 whole entry, looked up): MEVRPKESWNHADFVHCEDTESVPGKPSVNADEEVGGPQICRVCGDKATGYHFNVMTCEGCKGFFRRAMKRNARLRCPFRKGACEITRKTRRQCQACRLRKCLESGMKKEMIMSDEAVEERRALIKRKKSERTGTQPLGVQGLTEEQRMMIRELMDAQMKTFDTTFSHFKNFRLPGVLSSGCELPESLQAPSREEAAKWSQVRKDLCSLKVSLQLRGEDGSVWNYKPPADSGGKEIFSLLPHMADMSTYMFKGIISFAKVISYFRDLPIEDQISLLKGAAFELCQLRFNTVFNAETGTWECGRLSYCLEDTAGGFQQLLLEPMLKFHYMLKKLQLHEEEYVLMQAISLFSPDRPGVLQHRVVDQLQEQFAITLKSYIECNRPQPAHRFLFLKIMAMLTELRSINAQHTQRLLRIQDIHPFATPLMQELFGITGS
Cytochrome P450 2C19 (Homo sapiens), sequence (P33261 whole entry, looked up): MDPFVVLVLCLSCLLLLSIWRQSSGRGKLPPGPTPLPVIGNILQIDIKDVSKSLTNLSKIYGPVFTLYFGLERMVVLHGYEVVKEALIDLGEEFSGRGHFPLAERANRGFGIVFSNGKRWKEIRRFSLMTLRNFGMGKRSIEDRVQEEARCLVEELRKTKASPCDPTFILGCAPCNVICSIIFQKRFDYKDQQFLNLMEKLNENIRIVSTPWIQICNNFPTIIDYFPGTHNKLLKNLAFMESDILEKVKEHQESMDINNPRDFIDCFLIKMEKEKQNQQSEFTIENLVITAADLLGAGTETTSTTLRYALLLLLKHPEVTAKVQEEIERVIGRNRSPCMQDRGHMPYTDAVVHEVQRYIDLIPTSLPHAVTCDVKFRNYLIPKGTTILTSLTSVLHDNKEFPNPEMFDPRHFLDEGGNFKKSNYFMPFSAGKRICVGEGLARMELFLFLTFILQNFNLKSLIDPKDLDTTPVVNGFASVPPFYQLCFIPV
Acetylcholinesterase (Homo sapiens), sequence (P22303 whole entry, looked up): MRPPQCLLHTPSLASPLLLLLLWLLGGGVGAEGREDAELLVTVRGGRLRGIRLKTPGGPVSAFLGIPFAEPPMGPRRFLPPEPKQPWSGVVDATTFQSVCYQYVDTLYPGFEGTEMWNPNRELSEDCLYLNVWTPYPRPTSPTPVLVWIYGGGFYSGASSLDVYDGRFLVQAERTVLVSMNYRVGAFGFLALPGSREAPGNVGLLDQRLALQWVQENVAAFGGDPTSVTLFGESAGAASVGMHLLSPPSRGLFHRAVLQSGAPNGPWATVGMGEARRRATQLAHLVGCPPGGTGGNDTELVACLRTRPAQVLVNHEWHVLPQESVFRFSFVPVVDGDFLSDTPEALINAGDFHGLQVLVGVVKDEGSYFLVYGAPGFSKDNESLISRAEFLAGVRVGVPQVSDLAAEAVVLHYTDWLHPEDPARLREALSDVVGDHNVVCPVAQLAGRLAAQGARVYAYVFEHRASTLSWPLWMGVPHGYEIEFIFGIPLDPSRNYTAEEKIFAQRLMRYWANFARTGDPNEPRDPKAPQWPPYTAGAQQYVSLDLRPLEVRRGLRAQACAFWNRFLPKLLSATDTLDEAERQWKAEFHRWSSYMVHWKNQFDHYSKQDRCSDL
Cytochrome P450 2C9 (Homo sapiens), sequence (P11712 whole entry, looked up): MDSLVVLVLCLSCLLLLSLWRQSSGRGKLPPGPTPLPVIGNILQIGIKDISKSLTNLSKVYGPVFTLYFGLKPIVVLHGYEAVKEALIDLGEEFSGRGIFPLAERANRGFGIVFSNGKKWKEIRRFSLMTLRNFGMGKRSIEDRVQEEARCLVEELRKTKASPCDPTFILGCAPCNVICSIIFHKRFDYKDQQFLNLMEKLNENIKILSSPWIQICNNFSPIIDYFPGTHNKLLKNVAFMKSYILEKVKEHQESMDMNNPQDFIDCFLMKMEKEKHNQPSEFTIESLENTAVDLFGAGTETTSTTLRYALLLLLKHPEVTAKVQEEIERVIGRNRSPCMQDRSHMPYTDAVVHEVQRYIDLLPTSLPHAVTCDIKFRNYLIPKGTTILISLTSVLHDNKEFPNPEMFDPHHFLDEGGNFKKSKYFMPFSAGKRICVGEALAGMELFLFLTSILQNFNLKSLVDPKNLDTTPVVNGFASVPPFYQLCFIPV
Cytochrome P450 1A2 (Homo sapiens), sequence (P05177 whole entry, looked up): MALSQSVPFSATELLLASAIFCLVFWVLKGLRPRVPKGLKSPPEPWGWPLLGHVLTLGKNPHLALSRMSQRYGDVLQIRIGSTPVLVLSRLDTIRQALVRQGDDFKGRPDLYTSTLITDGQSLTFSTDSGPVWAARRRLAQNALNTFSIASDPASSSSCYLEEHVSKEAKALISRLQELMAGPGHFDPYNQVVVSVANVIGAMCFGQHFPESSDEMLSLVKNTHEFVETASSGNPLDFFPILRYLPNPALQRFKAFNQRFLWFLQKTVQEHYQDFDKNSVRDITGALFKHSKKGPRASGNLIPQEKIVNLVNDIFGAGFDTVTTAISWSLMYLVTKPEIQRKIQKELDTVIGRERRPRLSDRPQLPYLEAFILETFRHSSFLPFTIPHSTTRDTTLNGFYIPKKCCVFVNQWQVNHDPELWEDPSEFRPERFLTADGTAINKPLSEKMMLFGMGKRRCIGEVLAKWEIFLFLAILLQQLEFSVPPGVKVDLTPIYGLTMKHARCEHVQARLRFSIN
Cytochrome P450 2D6 (Homo sapiens), sequence (P10635 whole entry, looked up): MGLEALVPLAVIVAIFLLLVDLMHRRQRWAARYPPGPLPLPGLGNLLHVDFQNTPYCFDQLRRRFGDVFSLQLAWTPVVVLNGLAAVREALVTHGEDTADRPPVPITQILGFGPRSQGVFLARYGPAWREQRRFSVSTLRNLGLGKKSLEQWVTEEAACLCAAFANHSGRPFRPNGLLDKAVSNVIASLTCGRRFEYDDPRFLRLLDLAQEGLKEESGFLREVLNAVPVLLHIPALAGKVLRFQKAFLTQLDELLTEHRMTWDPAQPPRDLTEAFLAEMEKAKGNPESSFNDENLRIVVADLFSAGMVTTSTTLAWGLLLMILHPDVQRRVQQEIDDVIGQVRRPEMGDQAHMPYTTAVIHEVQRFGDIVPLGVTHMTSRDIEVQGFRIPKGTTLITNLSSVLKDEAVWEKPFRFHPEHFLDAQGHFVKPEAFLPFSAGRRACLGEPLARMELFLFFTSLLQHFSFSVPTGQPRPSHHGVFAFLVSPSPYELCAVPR
Voltage-gated inwardly rectifying potassium channel KCNH2 (Homo sapiens), sequence (Q12809 whole entry, looked up): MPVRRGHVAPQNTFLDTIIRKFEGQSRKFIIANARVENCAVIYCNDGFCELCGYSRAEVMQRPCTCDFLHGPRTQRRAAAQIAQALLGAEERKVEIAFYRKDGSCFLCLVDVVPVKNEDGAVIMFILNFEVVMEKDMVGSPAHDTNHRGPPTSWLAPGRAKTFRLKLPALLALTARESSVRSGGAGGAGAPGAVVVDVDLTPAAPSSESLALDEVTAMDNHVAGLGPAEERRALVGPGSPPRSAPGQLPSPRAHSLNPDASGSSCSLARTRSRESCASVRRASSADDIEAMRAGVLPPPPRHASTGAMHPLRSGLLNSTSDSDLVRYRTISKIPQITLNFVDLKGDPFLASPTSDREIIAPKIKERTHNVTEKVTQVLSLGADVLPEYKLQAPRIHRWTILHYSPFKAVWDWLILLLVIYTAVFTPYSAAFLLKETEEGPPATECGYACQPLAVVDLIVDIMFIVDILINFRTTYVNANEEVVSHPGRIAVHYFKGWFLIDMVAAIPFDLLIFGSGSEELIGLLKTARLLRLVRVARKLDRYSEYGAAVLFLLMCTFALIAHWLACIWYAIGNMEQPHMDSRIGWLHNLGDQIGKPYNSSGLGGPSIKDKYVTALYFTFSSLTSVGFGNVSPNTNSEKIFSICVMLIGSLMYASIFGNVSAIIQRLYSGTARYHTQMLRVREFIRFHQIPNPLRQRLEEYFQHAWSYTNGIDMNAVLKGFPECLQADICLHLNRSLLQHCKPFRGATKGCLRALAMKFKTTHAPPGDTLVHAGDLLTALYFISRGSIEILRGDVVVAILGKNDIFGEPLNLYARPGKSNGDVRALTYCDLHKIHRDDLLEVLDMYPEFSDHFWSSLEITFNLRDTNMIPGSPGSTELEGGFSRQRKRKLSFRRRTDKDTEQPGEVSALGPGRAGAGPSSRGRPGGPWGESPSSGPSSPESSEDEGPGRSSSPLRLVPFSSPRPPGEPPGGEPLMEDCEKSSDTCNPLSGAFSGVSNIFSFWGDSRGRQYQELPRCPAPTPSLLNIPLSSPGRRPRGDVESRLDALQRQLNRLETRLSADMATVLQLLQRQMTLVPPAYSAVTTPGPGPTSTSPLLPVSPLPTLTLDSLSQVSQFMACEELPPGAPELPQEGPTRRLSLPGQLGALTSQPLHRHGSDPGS
Cytochrome P450 3A4 (Homo sapiens), sequence (P08684 whole entry, looked up): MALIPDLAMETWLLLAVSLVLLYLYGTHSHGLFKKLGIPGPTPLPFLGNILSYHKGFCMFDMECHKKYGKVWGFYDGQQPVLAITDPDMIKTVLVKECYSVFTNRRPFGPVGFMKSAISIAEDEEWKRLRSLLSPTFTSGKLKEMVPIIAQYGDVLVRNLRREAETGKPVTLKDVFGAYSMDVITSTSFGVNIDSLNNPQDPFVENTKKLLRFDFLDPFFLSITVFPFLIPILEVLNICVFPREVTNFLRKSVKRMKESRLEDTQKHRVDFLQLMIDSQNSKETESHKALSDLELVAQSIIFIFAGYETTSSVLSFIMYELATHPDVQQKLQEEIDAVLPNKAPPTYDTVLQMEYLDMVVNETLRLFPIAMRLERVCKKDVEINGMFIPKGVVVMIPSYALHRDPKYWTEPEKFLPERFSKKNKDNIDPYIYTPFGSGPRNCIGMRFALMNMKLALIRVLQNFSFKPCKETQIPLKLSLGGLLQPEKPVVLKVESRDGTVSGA

For the compound `CCCCC(C#N)(Cn1cncn1)c1ccc(Cl)cc1` (configuration not stated), the Potency result in [1], in test [2], in [3], in test [4], in [5] and in test [7] was “inactive” in each case. For the same compound, the Potency result in test [8], in [9], in [10] and in [13] was “inactive” each time. For the same compound, the Potency in test [6] was 30.5 µM (active) and inactive; in test [11] it was 794 nM (active) and 633 nM (active); in test [12], 28.2 µM (active) and 25.2 µM (active); in test [14], 158 nM (active) and 224 nM (active).

For `CCN(CC)C(=O)C(C)Oc1cccc2ccccc12` (configuration not stated), the Potency result in [1], in test [2], in test [4], in test [5], in test [7] and in [8] was “inactive” each time. For the same compound, the Potency result in [9], in test [10], in test [15] and in test [13] was “inactive” throughout. Besides, the Potency is 7.76 µM (active) and 864 nM (active) in test [6]; 1.01 µM (active) and 633 nM (active) in test [11]; 11.4 µM (active) and 35.6 µM (active) in test [12]; 14.3 µM (active) and 28.3 µM (active) in test [16]; 6.33 µM (active) in [14].

Turning to `O=[N+]([O-])c1ccc(Cl)c([N+](=O)[O-])c1`, the Potency was 31.6 µM (active) and 21.7 µM (active) in test [1]; 6.96 µM (active) and 12.2 µM (active) in test [3]; 55.3 µM (active) and 48.6 µM (active) in test [5]; 9.84 µM (active) and 15.4 µM (active) in test [6]; 64.3 µM (active) and 63.3 µM (active) in test [7]; 40.6 µM (active) and 79.6 µM (active) in test [11]. In test [16], the Potency is 12.8 µM (active) and 11.2 µM (active). Also, the Potency result in [2], in test [4], in test [8], in [9], in test [10] and in test [13] was “inactive” each time. In addition, the Potency entry in test [14] was “inactive”.

On to `Clc1cccc(Cl)c1`, for which the Potency result in [1], in [2], in [3], in test [4], in test [5] and in [6] was “inactive” each time. Besides, the Potency result in test [7], in test [8], in test [9], in test [10], in test [15] and in [12] was “inactive” throughout. Further, the Potency entry in test [13] and in [14] was “inactive” in each case. For the same compound, in test [11], the Potency is 62.8 µM (active) and inactive.

As to `COP(=S)(OC)SCn1nnc2ccccc2c1=O`, the Potency result in [1], in test [2], in test [4], in test [5], in [10] and in test [13] was “inactive” throughout. For the same compound, the Potency in [6] was 53.4 µM (active); in test [15], 55.3 µM (active) and 39.9 µM (active); in [11], 1.1 µM (active) and 894 nM (active); in test [12] it was 5.53 µM (active) and 3.99 µM (active); in test [16], 27.7 µM (active) and 28.3 µM (active).

Turning to `CCC[CH2][Sn]([Cl])([Cl])[CH2]CCC`, the Potency in test [1] is 501 nM (active) and 1.37 µM (active); in [3] it was 220 nM (active) and 154 nM (active); in test [5] it was 4.38 µM (active) and 7.7 µM (active); in [15] it was 36 µM (active); in test [11] it was 8.07 µM (active) and 22.4 µM (active); in [12], 36 µM (active). Moreover, the Potency in test [13] is 39.4 µM (active) and 17.4 µM (active). Besides, the Potency entry in test [2], in test [4], in test [7], in [8], in [9] and in [10] was “inactive” throughout. For the same compound, the Potency entry in test [16] and in [14] was “inactive” in each case.

Take `O=S(=O)(O)C(F)(F)C(F)(F)C(F)(F)C(F)(F)C(F)(F)C(F)(F)C(F)(F)C(F)(F)F`: the Potency result in test [1], in test [2], in test [4], in test [5], in test [7] and in test [8] was “inactive” in each case. Moreover, the Potency result in test [9], in test [10], in [15] and in test [13] was “inactive” throughout. Moreover, the Potency entry was “inactive and 54.5 µM (active)” in test [6]; 42.6 µM (active) and 22.4 µM (active) in [11]; 537 nM (active) and 502 nM (active) and 423 nM (active) in [12]; “inactive and 50.2 µM (active)” in test [16].

`OC(c1ccc(Cl)cc1)(c1cncnc1)c1ccccc1Cl` (configuration not stated): the Potency result in test [1], in [2], in test [4], in test [7], in test [8] and in test [9] was “inactive” in each case. Also, the Potency result in test [10] was “inactive”. Also, the Potency was 62.2 µM (active) in test [3]; 31.2 µM (active) and 30.6 µM (active) in [6]; 36.2 µM (active) and 35.6 µM (active) in test [15]; 229 nM (active) and 283 nM (active) in test [11]; 7.23 µM (active) and 6.33 µM (active) in test [12]; 49.8 µM (active) and 54.9 µM (active) in test [13]. Further, the Potency in test [14] was 182 nM (active) and 224 nM (active).

As for `COc1ccc(CO)cc1`, the Potency result in test [1], in test [2], in [3], in test [4], in test [5] and in test [13] was “inactive” throughout.

As for `Cn1c(-c2ccccc2)cc(-c2ccccc2)[n+]1C`, the Potency result in test [1], in test [2], in test [3], in [4], in [5] and in test [6] was “inactive” throughout. The Potency result in test [8], in test [10], in [11], in [16] and in test [14] was “inactive” throughout. The Potency in test [15] is 502 nM (active) and 1 µM (active); in test [12], “inactive and 35.6 µM (active)”; in test [13], 43.6 µM (active).
